In PubChem BioAssay (EPA / NIEHS):
The source made the active and inactive calls. Rule for the calls: active = hit-call score of the fitted dose curve at least 0.9, where 1 is the maximum; inactive = score below 0.9.

How the values were obtained:
[1] = ATG_ERE_CIS: Attagene CIS-FACTORIAL HepG2 Assay for Estrogen Response Element (ERE) (AID 2282940); conditions: HepG2 ERE cis-reporter, Attagene RNA transcript; actives raise or lower the signal
In short: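 Cells used were human hepatoma HepG2, transfected with multiple reporter transcription units under cis-regulatory promoters. Reporter mRNA, read 24 h post-dosing via fluorescent RT-PCR products on capillary electrophoresis, was fitted bidirectionally relative to DMSO.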

[2] = ATG_Ets_CIS: Attagene CIS-FACTORIAL HepG2 Assay for human Erythroblast Transformation Specific (ETS) (AID 2282941); conditions: HepG2 ETS cis-reporter transcription, actives raise or lower the signal
In short: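 Cis-regulated reporter mRNA induction in HepG2 (transient transfection), 24 h exposure, RT-PCR plus capillary electrophoresis detection; DMSO serves as negative control and baseline.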

[3] = molecular target: Hepatocyte nuclear factor 3-beta (Homo sapiens) (UniProt Q9Y261); experiment: ATG_FoxA2_CIS: Attagene CIS-FACTORIAL HepG2 Assay for human Forkhead box A2 (FOXA2) (AID 2282942); conditions: HepG2 cis-reporter transcription factor activity, 24 h; actives raise or lower the signal
In short: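 Transient MRTU transfection of HepG2 liver cells; 24 h treatment; total RNA → oligo(dT) RT → PCR → FAM primer extension → HpaI cut → CE. Bidirectional fit vs DMSO.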

[4] = ATG_GATA_CIS: Attagene CIS-FACTORIAL HepG2 Assay for human GATA Binding Protein (AID 2282944); conditions: HepG2 GATA cis-element reporter, Attagene multiplex mRNA; actives raise or lower the signal
In short: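 Endogenous transcription factor activity was captured through cis-promoter-driven reporters in transfected HepG2 cells. After 24 h exposure, reporter transcripts were quantified by RT-PCR with fluorescent capillary electrophoresis, and responses fitted both directions against DMSO.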

[5] = ATG_GLI_CIS: Attagene CIS-FACTORIAL HepG2 Assay for human Zinc Finger Protein GLI1 (AID 2282945); conditions: HepG2, Attagene cis-factorial reporter mRNA, GLI element; actives raise or lower the signal
In short: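 HepG2 cells transiently transfected with cis-promoter multiplexed reporter units report endogenous transcription factor activity. After 24 h chemical exposure, reporter mRNA was quantified by RT-PCR, 6-FAM labelling, HpaI digestion and capillary electrophoresis, with bidirectional fitting against DMSO.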

[6] = ATG_GRE_CIS: Attagene CIS-FACTORIAL HepG2 Assay for human Glucocorticoid Response Elements (GRE) (AID 2282947); conditions: HepG2 GRE cis-reporter, Attagene multiplex mRNA; actives raise or lower the signal
In short: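 Cells (HepG2) bearing transfected cis-promoter reporter transcription units were treated with chemical for 24 hours. Reporter mRNA was measured via RT-PCR with capillary electrophoresis, and activity was fitted in both directions relative to DMSO.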

[7] = ATG_ISRE_CIS: Attagene CIS-FACTORIAL HepG2 Assay for human Interferon Regulatory Factor 1 (IRF1) binding to an Interferon-Stimulated Response Element (ISRE) (AID 2282948); conditions: HepG2 ISRE cis-reporter (Attagene), mRNA transcription readout; actives raise or lower the signal
In short: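 Multiplexed mRNA reporter readout in human liver HepG2 cells: cis-element-driven reporters transfected, compound added for 24 h, transcripts amplified, fluorescently labelled and sized by capillary electrophoresis; curve fitting bidirectional against DMSO.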

[8] = ATG_M_32_CIS: Attagene CIS-FACTORIAL HepG2 Assay for M32 Transcription Factor (Internal Marker) (AID 2282949); conditions: HepG2 Attagene cis-factorial M32 reporter, mRNA; actives raise or lower the signal;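 note: background control marker of the multiplexed CIS panel rather than a real target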
In short: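 HepG2 human liver cells transiently transfected with cis-promoter-driven multiple reporter transcription units, dosed 24 h. Reporter mRNA quantified by RT-PCR, FAM-labelled primer extension, HpaI digest and capillary electrophoresis; bidirectional fit versus DMSO baseline.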

[9] = ATG_M_06_CIS: Attagene CIS-FACTORIAL HepG2 Assay for M06 Transcription Factor (Internal Marker) (AID 2282950); conditions: HepG2 Attagene CIS-FACTORIAL M06 internal marker reporter; actives raise or lower the signal
In short: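 Steps: transfect HepG2 with multiplexed cis-element reporter constructs; dose chemical 24 h; extract RNA with DNase treatment; reverse-transcribe, PCR-amplify, 6-FAM label, HpaI digest; separate fragments by capillary electrophoresis. Activity fitted both directions versus DMSO.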

[10] = molecular target: Hypoxia-inducible factor 1-alpha (Homo sapiens) (UniProt Q16665); experiment: ATG_HIF1a_CIS: Attagene CIS-FACTORIAL HepG2 Assay for human Hypoxia Inducible Factor 1 (HIF1A) (AID 2282951); conditions: HepG2 Attagene cis-factorial HIF1a reporter transcription; actives raise or lower the signal
In short: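 Transient MRTU transfection of human HepG2 liver cells, 24 h compound treatment, then total RNA isolation, oligo(dT) reverse transcription, PCR amplification, fluorescent labelling and capillary electrophoresis of reporter fragments. Gain or loss relative to DMSO.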

[11] = molecular target: Hepatocyte nuclear factor 6 (Homo sapiens) (UniProt Q9UBC0); experiment: ATG_HNF6_CIS: Attagene CIS-FACTORIAL HepG2 Assay for human Hepatocyte Nuclear Factor 6 (HNF6) (AID 2282952); conditions: HepG2 Attagene cis-factorial HNF6 reporter transcription; actives raise or lower the signal
In short: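 Activity values derive from bidirectional fitting against DMSO of reporter mRNA levels, measured by capillary electrophoresis of labelled RT-PCR products from HepG2 cells exposed 24 h.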

[12] = molecular target: Heat shock factor protein 1 (Homo sapiens) (UniProt Q00613); experiment: ATG_HSE_CIS: Attagene CIS-FACTORIAL HepG2 Assay for human Heat Shock Transcription Factor 1 (HSE) (AID 2282953); conditions: HepG2 HSE cis-reporter, Attagene RNA transcription; actives raise or lower the signal
In short: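 Cells were transfected with cis-element-driven reporter constructs, dosed for 24 h, then total RNA was reverse-transcribed and reporter cDNA amplified, FAM-labelled and digested with HpaI. Fragments were resolved by capillary electrophoresis; gain or loss was fitted against DMSO.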

[13] = ATG_MRE_CIS: Attagene CIS-FACTORIAL HepG2 Assay for human Metal Responsive Element (MRE) (AID 2282954); conditions: HepG2 MRE cis-reporter transcription, Attagene multiplex; actives raise or lower the signal
In short: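 Cells were transfected with cis-promoter reporter transcription units, then dosed for 24 h. RNA was reverse-transcribed, amplified, fluorescently labelled and resolved by capillary electrophoresis, and activity was fitted in both directions relative to DMSO.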

[14] = molecular target: Paired box protein Pax-6 (Homo sapiens) (UniProt P26367); experiment: ATG_Pax6_CIS: Attagene CIS-FACTORIAL HepG2 Assay for human Paired Box 6 (PAX6) (AID 2282956); conditions: HepG2 CIS-FACTORIAL PAX6 reporter transcription, RNA readout; actives raise or lower the signal
In short: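 Fluorescent RT-PCR products separated by capillary electrophoresis report PAX6-linked promoter mRNA in HepG2 cells 24 h post-dose. Curves fitted bidirectionally, DMSO as negative control.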

[15] = ATG_PXRE_CIS: Attagene CIS-FACTORIAL HepG2 Assay for human Pregnane X Receptor Element (PXRE) (AID 2282957); conditions: HepG2 Attagene CIS-FACTORIAL PXRE reporter, mRNA; actives raise or lower the signal
In short: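 Fluorescent capillary electrophoresis of amplified reporter cDNA gave the signal, collected 24 h after dosing HepG2 cells that held transfected cis-element reporter constructs.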

[16] = ATG_PPRE_CIS: Attagene CIS-FACTORIAL HepG2 Assay for human Peroxisome Proliferator-activated Response Element (PPRE) (AID 2282958); conditions: HepG2 PPRE cis-element reporter, Attagene transcription factor profiling; actives raise or lower the signal
In short: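 HepG2, transient MRTU transfection (cis promoter elements, endogenous TFs). 24 h dosing. RNA → oligo(dT) RT → PCR → 6-FAM primer extension → HpaI digest → CE. Bidirectional fit vs DMSO.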

[17] = ATG_RORE_CIS: Attagene CIS-FACTORIAL HepG2 Assay for human RAR-related Orphan Receptor Element (RORE) (AID 2282959); conditions: HepG2 Attagene cis-factorial RORE reporter, mRNA; actives raise or lower the signal
In short: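 Transient MRTU transfection of human HepG2 liver cells (FuGene 6); 24 h compound exposure; TriZol RNA, oligo(dT) RT, PCR, FAM labeling, HpaI cut, CE fragment analysis. DMSO = negative control/baseline.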

[18] = ATG_PBREM_CIS: Attagene CIS-FACTORIAL HepG2 Assay for human Phenobarbital-responsive Enhancer Module (PBREM) (AID 2282955); conditions: HepG2 PBREM cis-reporter, Attagene multiplexed transcription; actives raise or lower the signal
In short: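 Endogenous transcription factors in human liver HepG2 cells drive a PBREM cis-element reporter, whose transcript level after 24 h treatment is quantified by RT-PCR with capillary electrophoresis; activity fitted in both directions against DMSO.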

[19] = ATG_FoxO_CIS: Attagene CIS-FACTORIAL HepG2 Assay for human Forkhead box O (FoxO) (AID 2282943); conditions: HepG2 Attagene cis-reporter, FoxO element, mRNA; actives raise or lower the signal
In short: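 HepG2 cells transiently transfected with cis-promoter-driven multiple reporter transcription units; 24 h after chemical dosing, reporter mRNA quantified by RT-PCR, fluorescent primer extension, HpaI digestion and capillary electrophoresis. Bidirectional fitting versus DMSO baseline.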

[20] = molecular target: Bile acid receptor (Homo sapiens) (UniProt Q96RI1); experiment: ATG_IR1_CIS: Attagene CIS-FACTORIAL HepG2 Assay for human Nuclear Receptor Subfamily 1 Group H Member 4 (NR1H4), IR1 submotif (AID 2282946); conditions: IR1 reporter transcription, actives raise or lower the signal
In short: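 Readout: reporter transcript levels by RT-PCR with fluorescent capillary electrophoresis, from HepG2 cells transiently transfected with multiplexed cis-regulated reporters and dosed 24 h. Gain- or loss-of-signal fitted versus DMSO negative control.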

Measured: AC50

Paired box protein Pax-6 (Homo sapiens), sequence (P26367 whole entry, looked up): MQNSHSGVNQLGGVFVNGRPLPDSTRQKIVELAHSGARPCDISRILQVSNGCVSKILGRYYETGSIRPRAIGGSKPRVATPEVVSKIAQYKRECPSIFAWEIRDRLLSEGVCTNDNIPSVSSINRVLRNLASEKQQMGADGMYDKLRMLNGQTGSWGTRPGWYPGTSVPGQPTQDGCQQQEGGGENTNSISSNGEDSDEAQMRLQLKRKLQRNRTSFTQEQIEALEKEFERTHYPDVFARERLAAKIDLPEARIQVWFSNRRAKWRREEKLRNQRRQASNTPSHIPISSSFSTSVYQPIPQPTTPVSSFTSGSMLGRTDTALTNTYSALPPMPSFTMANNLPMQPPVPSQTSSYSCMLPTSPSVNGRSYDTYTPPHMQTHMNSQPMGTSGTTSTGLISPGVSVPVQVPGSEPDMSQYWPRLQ
Hypoxia-inducible factor 1-alpha (Homo sapiens), sequence (Q16665 whole entry, looked up, the tested form may be a part): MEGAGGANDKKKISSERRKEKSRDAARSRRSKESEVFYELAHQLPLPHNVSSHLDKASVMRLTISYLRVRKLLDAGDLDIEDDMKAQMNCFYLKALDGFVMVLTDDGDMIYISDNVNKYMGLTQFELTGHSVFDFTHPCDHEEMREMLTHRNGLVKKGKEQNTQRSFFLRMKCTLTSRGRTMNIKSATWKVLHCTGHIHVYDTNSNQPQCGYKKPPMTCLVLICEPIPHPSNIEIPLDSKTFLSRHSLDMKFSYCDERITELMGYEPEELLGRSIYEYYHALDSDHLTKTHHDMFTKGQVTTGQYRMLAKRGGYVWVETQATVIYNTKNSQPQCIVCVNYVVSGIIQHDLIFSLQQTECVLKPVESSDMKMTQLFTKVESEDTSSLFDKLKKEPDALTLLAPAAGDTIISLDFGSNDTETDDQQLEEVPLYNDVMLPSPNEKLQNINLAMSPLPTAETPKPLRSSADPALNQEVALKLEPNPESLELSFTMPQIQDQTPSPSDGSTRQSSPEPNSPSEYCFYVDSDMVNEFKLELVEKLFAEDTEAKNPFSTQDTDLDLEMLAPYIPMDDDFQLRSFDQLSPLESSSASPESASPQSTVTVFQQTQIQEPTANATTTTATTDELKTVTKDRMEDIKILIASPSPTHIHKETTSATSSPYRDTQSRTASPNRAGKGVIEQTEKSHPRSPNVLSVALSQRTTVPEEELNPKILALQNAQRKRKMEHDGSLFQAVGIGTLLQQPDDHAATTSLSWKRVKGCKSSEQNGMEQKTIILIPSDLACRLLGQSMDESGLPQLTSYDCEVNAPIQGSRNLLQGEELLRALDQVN
Hepatocyte nuclear factor 3-beta (Homo sapiens), sequence (Q9Y261 whole entry, looked up): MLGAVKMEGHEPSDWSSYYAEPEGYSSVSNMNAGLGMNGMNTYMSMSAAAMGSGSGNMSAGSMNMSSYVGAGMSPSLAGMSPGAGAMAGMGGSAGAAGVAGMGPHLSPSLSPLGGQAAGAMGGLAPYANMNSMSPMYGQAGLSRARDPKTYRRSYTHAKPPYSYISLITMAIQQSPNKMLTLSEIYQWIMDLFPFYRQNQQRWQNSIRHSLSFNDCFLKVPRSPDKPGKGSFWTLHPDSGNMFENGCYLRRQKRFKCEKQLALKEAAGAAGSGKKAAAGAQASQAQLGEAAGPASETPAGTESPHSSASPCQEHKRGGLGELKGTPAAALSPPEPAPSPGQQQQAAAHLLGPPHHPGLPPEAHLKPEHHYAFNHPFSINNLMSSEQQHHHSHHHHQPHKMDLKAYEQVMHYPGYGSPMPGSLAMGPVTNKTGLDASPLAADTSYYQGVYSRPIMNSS
Heat shock factor protein 1 (Homo sapiens), sequence (Q00613 whole entry, looked up, the tested form may be a part): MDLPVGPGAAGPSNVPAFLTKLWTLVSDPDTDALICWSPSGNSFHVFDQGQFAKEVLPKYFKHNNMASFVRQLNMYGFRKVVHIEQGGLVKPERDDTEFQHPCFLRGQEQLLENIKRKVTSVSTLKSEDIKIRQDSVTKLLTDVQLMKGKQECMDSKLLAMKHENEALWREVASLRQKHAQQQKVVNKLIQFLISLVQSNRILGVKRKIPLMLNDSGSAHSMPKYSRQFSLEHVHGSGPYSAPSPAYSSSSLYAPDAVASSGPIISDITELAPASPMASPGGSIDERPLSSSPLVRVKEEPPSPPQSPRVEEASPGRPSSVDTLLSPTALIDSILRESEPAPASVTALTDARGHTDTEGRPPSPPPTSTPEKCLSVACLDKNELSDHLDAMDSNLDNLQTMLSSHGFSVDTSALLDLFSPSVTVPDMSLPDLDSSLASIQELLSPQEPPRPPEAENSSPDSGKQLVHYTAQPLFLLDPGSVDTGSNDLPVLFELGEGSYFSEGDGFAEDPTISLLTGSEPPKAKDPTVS
Bile acid receptor (Homo sapiens), sequence (Q96RI1 whole entry, looked up): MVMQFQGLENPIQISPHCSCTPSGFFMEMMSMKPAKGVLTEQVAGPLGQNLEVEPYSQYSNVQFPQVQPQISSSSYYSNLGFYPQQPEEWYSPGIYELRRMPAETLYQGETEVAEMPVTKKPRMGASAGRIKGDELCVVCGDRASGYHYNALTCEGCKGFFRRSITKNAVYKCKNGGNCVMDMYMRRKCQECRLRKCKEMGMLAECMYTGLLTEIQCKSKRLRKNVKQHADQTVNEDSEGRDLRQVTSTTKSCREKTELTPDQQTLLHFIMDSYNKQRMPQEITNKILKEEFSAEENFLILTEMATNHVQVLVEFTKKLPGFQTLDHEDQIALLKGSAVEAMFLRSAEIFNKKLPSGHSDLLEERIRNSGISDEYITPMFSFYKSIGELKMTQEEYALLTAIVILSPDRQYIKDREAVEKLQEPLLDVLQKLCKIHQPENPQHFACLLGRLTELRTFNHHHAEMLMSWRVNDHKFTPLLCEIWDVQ
Hepatocyte nuclear factor 6 (Homo sapiens), sequence (Q9UBC0 whole entry, looked up): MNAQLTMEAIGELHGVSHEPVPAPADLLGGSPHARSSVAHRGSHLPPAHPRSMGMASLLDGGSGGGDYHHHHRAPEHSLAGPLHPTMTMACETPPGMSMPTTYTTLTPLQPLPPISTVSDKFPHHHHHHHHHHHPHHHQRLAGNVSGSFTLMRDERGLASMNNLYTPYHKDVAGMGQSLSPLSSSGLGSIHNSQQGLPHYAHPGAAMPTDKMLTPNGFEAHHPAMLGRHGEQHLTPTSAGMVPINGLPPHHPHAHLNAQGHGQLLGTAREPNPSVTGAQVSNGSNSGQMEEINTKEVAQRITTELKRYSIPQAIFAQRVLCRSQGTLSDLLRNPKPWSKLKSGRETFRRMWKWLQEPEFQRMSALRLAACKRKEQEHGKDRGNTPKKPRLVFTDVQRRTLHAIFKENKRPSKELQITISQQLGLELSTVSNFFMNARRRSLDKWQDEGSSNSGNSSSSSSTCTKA

CCN(CC)C(=O)C(Cl)=C(C)OP(=O)(OC)OC
active: [15] 11.3 µM
inactive: [1] | [2] | [3] | [4] | [5] | [6] | [7] | [8] | [9] | [10] | [11] | [12] | [13] | [14] | [16] | [17]

Cc1ccc(CCl)cc1
inactive: [1] | [2] | [3] | [4] | [5] | [6] | [7] | [8] | [9] | [10] | [11] | [12] | [13] | [18] | [14] | [15] | [16] | [17]

COP(=S)(OC)Oc1cc(Cl)c(I)cc1Cl
active: [2] 39.9 µM | [19] 41.8 µM | [4] 46.2 µM | [6] 58.1 µM | [7] 48.7 µM | [10] 33.4 µM | [11] 27.2 µM | [12] 62.1 µM | [13] 37.5 µM | [14] 33.4 µM | [15] 8.06 µM | [17] 15 µM
inactive: [3] | [5] | [20] | [8] | [18] | [16]

O=C(CBr)c1ccc(O)cc1
inactive: [2] | [3] | [19] | [4] | [5] | [20] | [6] | [7] | [8] | [9] | [10] | [11] | [12] | [13] | [14] | [15] | [17]

Cc1cccc(OP(=O)(Oc2cccc(C)c2)Oc2cccc(C)c2)c1
active: [15] 1.32 µM
inactive: [2] | [3] | [19] | [4] | [5] | [20] | [6] | [7] | [8] | [9] | [10] | [11] | [12] | [13] | [18] | [14] | [16]

FC(F)OCC(F)(F)C(F)(F)F
inactive: [1] | [2] | [3] | [4] | [5] | [6] | [7] | [8] | [9] | [10] | [11] | [12] | [18] | [14] | [15] | [17]

CCOP(=S)(OCC)O/N=C(\C#N)c1ccccc1
inactive: [2] | [3] | [19] | [4] | [5] | [20] | [6] | [7] | [8] | [9] | [11] | [12] | [14] | [17]
active: [10] 67.2 µM | [15] 2.2 µM | [16] 7.85 µM

CN(C)[C@@H]1C(=O)C(C(N)=O)=C(O)[C@@]2(O)C(=O)C3=C(O)c4c(O)ccc(Cl)c4[C@@](C)(O)[C@H]3C[C@@H]12
inactive: [2] | [3] | [19] | [4] | [5] | [20] | [6] | [7] | [8] | [9] | [10] | [11] | [12] | [13] | [18] | [14] | [15] | [17]
